Results taken from PubChem BioAssay (NCATS).
Unmarked numbers belong to inactive results. Results filed as inconclusive are left out. Where a call stands in place of a potency, no number is given. Active and inactive are the calls of the source. Unless noted, calls follow the shape of the dose curve; as a rule, active = well fitted curve in the direction sought with a large enough effect; inconclusive = small, poorly fitted or top-dose-only effect, or another doubt; inactive = no such curve, though single readings can be large; an effect the other way counts as inactive or inconclusive.

Assays:
[1] = biological target: Cytochrome P450 1A2 (Homo sapiens) (UniProt P05177); assay: p450-cyp1a2 (AID 410; calls by dose curve; also: potency is read from the fitted curve at half-maximal effect)
Sequence of Cytochrome P450 1A2 (Homo sapiens) (P05177 whole entry, looked up): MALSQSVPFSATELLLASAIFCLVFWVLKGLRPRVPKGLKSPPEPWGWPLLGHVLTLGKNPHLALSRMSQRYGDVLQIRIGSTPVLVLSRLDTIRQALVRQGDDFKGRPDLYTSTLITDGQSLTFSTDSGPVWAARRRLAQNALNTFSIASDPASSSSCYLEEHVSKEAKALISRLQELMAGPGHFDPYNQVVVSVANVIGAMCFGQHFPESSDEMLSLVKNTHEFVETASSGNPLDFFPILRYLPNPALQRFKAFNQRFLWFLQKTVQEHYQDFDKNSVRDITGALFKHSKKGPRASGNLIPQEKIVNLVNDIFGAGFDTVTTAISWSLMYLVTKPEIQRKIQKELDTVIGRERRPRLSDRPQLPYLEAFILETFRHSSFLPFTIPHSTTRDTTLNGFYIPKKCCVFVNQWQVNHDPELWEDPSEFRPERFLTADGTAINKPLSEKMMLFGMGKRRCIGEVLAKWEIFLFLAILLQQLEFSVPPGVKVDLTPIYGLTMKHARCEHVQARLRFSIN
In short: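 20nM CYP1A2, 100uM Luciferin-ME (=Km), 100mM KPO4; cpd 10 min RT; +NADPH regen, 60 min RT; stop/detect 20 min; luminescence. Normalized to furafylline 57 uM = full inhibition.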

[2] = biological target: Glucocorticoid receptor (Homo sapiens) (UniProt P04150); assay: GR-EFC Redistribution (AID 451; calls by dose curve; also: potency is read from the fitted curve at half-maximal effect); conditions: CHO-K1 GR-EFC translocation, beta-gal luminescence, 2 h
Sequence of Glucocorticoid receptor (Homo sapiens) (P04150 whole entry, looked up, the tested form may be a part): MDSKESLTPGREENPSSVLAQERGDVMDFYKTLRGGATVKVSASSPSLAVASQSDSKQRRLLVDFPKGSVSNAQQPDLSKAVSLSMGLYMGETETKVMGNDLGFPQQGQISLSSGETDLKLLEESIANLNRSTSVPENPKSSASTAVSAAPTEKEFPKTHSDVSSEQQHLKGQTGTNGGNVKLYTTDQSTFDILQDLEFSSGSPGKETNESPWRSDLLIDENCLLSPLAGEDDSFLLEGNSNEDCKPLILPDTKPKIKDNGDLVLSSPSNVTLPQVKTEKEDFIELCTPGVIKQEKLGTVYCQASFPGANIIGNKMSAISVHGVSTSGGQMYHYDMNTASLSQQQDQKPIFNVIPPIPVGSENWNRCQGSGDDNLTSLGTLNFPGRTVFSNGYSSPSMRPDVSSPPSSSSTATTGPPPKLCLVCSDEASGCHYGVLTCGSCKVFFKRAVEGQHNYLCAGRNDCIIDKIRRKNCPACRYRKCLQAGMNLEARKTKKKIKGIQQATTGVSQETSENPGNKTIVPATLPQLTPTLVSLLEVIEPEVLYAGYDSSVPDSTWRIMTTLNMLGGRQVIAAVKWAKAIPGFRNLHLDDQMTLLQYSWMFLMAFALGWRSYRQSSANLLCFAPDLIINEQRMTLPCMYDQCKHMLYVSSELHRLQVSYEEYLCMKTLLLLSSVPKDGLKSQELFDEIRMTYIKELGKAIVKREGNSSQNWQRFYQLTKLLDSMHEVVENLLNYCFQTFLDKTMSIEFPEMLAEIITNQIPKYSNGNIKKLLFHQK
In short: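 CHO-K1 cells stably expressing nuclear-localized β-gal enzyme acceptor and GR fused C-terminally to the enzyme donor fragment; ligand-driven nuclear translocation restores β-gal by complementation. Compounds titrated up to 46 uM final, 2 h at 37 °C; luminescence read.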

[3] = biological target: Mitogen-activated protein kinase 10 (Mus musculus) (UniProt Q61831); assay: JNK3 AlphaScreen Assay (AID 530; active = well fitted curve in either direction with a large enough effect, not every such curve was filed as active;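 also: kinase came from lysate of stimulated human HepG2 cells; signal reports phosphorylation of biotinylated GST-cJun 1-79 at Ser73 with 10 µM ATP; series mostly up to about 57 µM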)
In short: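 Biotinylated GST-cJun(1-79) served as substrate for JNK3 in HepG2 lysates stimulated with IL-1beta and TNF-alpha. ATP was 10 uM final, pH 7.6. Ser73 phosphorylation was quantified by AlphaScreen (680 nm excitation).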

[4] = biological target: Cytochrome P450 2D6 (Homo sapiens) (UniProt P10635); assay: qHTS Assay for Inhibitors and Substrates of Cytochrome P450 2D6 (AID 891); also: nearly all actives have a fitted effect of over 60% in size; also: potency is read from the fitted curve at half-maximal effect
Sequence of Cytochrome P450 2D6 (Homo sapiens) (P10635 whole entry, looked up): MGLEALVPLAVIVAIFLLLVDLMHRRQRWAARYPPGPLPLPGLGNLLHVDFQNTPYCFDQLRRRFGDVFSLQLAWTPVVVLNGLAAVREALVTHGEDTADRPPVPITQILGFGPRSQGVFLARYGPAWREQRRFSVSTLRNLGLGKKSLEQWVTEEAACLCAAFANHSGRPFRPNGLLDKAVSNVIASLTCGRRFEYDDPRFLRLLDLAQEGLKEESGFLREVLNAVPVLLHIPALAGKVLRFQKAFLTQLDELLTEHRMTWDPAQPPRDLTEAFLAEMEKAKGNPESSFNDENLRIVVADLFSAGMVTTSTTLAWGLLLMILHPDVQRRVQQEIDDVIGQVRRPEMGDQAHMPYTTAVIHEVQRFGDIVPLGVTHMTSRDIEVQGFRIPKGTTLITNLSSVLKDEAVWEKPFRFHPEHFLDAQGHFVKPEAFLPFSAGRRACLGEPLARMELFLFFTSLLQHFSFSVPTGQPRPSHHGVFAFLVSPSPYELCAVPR
In short: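 Luminescent read-out of luciferin formed by 5 nM human CYP2D6 demethylating 30 uM Luciferin-ME EGE (Km level) over 60 min at room temperature after NADPH regeneration addition. Data normalized to full inhibition by 1.43 uM quinidine.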

[5] = biological target: Cytochrome P450 2C19 (Homo sapiens) (UniProt P33261); assay: qHTS Assay for Inhibitors and Substrates of Cytochrome P450 2C19 (AID 899); also: nearly all actives have a fitted effect of over 60% in size; also: potency is read from the fitted curve at half-maximal effect
Sequence of Cytochrome P450 2C19 (Homo sapiens) (P33261 whole entry, looked up): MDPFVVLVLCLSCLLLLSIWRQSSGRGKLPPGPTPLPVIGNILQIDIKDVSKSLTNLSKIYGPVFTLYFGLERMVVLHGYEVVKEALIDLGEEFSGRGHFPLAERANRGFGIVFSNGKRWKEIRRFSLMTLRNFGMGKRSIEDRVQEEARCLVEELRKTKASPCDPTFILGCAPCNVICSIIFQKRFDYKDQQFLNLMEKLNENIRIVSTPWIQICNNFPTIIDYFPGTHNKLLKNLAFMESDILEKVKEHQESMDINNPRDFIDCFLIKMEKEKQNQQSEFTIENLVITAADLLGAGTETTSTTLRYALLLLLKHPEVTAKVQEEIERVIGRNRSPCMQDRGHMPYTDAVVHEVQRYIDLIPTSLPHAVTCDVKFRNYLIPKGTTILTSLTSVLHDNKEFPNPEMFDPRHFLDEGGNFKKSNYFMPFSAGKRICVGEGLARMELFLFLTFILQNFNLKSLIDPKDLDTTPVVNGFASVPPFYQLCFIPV
In short: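 In 50mM KPO4, the reaction held 5nM enzyme and KM-level (10uM) Luciferin-H EGE; it ran 60 min at 37C after NADPH regeneration and a 10 min compound preincubation. Luminescence values were scaled to 57uM ketoconazole as complete inhibition.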

[6] = biological target: 3',5'-cyclic-AMP phosphodiesterase 4B (Homo sapiens) (UniProt Q07343); assay: qHTS Assay for Inhibitors of PDE-IV (AID 607; active = well fitted activation curve with a large enough effect in the main read-out, with a control signal flat, not every such curve was filed as active)
Sequence of 3',5'-cyclic-AMP phosphodiesterase 4B (Homo sapiens) (Q07343 whole entry, looked up): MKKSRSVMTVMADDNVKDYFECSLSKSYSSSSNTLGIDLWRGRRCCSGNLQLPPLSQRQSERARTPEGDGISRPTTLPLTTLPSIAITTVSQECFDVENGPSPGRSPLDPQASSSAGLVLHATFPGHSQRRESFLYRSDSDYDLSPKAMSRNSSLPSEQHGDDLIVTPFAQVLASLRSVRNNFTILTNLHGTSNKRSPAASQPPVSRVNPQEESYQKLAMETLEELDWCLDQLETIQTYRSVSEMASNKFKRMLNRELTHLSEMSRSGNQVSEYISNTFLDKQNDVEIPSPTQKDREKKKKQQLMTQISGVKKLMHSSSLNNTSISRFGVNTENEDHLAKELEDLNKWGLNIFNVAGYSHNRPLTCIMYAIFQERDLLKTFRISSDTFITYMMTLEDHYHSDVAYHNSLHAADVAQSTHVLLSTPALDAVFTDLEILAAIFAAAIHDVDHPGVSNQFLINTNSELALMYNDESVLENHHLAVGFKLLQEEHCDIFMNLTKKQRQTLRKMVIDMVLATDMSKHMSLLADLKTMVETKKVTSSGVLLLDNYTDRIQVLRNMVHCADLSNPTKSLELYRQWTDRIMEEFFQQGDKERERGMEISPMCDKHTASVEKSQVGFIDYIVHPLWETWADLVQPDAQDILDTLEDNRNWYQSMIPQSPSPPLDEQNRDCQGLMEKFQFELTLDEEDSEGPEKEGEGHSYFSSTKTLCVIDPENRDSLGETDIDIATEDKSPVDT
In short: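 ACTOne HEK293 cells carry a modified cAMP-gated CNG channel and express endogenous PDE4; plated 1000 cells/well, compounds up to 22.9 uM final. Membrane-potential dye fluorescence (ex 535/em 590) was read; parental cells received 10 uM forskolin + 100 uM RO 20-1724.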

[7] = biological target: Cytochrome P450 2C9 (Homo sapiens) (UniProt P11712); assay: qHTS Assay for Inhibitors and Substrates of Cytochrome P450 2C9 (AID 883); also: nearly all actives have a fitted effect of over 60% in size; also: potency is read from the fitted curve at half-maximal effect
Sequence of Cytochrome P450 2C9 (Homo sapiens) (P11712 whole entry, looked up): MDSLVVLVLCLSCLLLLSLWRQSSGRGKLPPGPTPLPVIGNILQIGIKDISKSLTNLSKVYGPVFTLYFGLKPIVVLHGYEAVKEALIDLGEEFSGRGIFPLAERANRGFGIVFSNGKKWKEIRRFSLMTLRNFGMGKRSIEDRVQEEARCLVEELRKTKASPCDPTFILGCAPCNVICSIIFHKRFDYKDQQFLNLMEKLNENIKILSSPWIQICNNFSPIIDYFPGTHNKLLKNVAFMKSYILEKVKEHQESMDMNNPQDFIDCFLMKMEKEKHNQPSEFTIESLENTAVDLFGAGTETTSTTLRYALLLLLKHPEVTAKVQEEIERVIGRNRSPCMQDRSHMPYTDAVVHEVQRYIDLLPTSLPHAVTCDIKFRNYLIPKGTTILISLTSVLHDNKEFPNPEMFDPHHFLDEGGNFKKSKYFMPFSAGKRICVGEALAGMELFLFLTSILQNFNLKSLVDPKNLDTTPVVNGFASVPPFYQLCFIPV
In short: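 CYP2C9 deoxyluciferin hydroxylation, 37C, 60 min with NADPH regeneration; 10nM enzyme, 100uM Luciferin-H (KM). Glo detection reagent stopped reaction; luminescence normalized to sulphaphenazole (57uM) full inhibition.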

[8] = biological target: Cytochrome P450 3A4 (Homo sapiens) (UniProt P08684); assay: qHTS Assay for Activators of Cytochrome P450 3A4 (AID 885); also: nearly all actives have a fitted effect of over 65% in size
Sequence of Cytochrome P450 3A4 (Homo sapiens) (P08684 whole entry, looked up): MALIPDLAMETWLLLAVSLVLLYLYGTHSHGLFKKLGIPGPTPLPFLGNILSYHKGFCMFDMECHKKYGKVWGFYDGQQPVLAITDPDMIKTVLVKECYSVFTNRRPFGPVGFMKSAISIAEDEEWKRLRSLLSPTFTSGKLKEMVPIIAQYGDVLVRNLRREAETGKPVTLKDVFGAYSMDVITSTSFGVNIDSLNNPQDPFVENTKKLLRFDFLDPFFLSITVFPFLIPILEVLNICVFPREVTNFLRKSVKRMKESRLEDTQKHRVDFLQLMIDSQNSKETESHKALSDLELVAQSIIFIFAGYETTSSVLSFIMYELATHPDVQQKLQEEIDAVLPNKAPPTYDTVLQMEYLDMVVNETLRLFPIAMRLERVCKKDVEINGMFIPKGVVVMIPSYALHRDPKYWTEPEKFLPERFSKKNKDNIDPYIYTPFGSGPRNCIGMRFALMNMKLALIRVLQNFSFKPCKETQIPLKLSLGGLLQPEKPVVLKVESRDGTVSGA
In short: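 CYP3A4 activity: Luciferin-PPXE O-dealkylation, 25uM substrate, 200mM KPO4, RT throughout. Read-out is luciferase luminescence; higher values reflect activation.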

[9] = biological target: Cytochrome P450 3A4 (Homo sapiens) (UniProt P08684); assay: qHTS Assay for Inhibitors and Substrates of Cytochrome P450 3A4 (AID 884); also: potency is read from the fitted curve at half-maximal effect; nearly all actives have a fitted effect of over 50% in size
In short: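 Luminescent readout of luciferin produced by CYP3A4 (20 nM) dealkylation of Luciferin-PPXE, 25 uM (its KM). NADPH-driven reaction ran 60 min at RT after 10 min compound preincubation; data scaled to 57 uM ketoconazole as 100% inhibition.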

SMILES	Potency [1]	Potency [2] [µM]	Potency [3]	Potency [4]	Potency [5]	Potency [6]	Potency [7]	Potency [8]	Potency [9]
COc1cc(/C=C\C(=O)CC(=O)/C=C\c2ccc(O)c(OC)c2)ccc1O	15.8 µM (active)	> 46	inactive	15.8 µM (active)	2.51 µM (active)				
CC(C)C[C@@H](CC(=O)N[C@H](CC(=O)N[C@@H]1CCNC[C@H]1C(=O)N[C@H](CC(=O)N[C@@H](CCC(=O)O)CC(=O)O)Cc1c[nH]c2ccccc12)C(C)C)NC(=O)[C@@H]1CNCC[C@H]1N	inactive	> 46		inactive	inactive	inactive	inactive		
COC(=O)[C@@]1(Cc2ccc(F)cc2)[C@H]2c3cc(C(=O)N4CCCC4)n(Cc4ccc(OC(F)(F)F)cc4)c3C[C@H]2CN1C(=O)c1ccccc1								inactive	
CCCc1cc2c(n1Cc1cc(F)cc(F)c1)C(C)C1CN(C(=O)c3ccccc3)C(C)(C(=O)OC)C21 (centres undefined)								inactive	
COC(=O)[C@H]1C[C@@H]1[C@H](NC(=O)c1cccnc1)c1ccccc1	12.6 µM (active)		inactive			inactive		inactive	5.01 µM (active)
Cc1cc(CNC(=O)[C@H]2C[C@@H]2[C@H](NP(=O)(c2ccccc2)c2ccccc2)c2ccccc2)nn1C	inactive		inactive			inactive		inactive	2.51 µM (active)
C[C@@H](C(=O)NCCc1c[nH]c2ccccc12)[C@H]1C[C@]1(C)[C@H](NC(=O)OCc1ccccc1)c1ccccc1	15.8 µM (active)		inactive	2 µM (active)	2.51 µM (active)	inactive	0.631 µM (active)	inactive	1.58 µM (active)
O=C(Nc1ccc2ccccc2c1)[C@H]1C[C@@H]1[C@H](NP(=O)(c1ccccc1)c1ccccc1)c1ccccc1	10 µM (active)		inactive		3.16 µM (active)	inactive	3.16 µM (active)		2.51 µM (active)
COC(=O)[C@@]1(Cc2ccc(F)cc2)[C@H]2c3cc(C(=O)N4CCCC4)n(Cc4ccccn4)c3C[C@H]2CN1C(=O)c1ccccc1	20 µM (active)		inactive			inactive	2 µM (active)	inactive	
Nc1ccccc1C#Cc1ccccc1	0.501 µM (active)		inactive			inactive	7.94 µM (active)	inactive	
O=C(NCCc1c[nH]c2ccccc12)[C@@H]1C[C@H]1[C@@H](NP(=O)(c1ccccc1)c1ccccc1)c1ccccc1	15.8 µM (active)		inactive		6.31 µM (active)	inactive	0.251 µM (active)	inactive	1.26 µM (active)
COC(=O)[C@@]1(Cc2ccc(F)cc2)[C@H]2c3cc(C(=O)N4CCCC4)n(CCc4c[nH]c5ccccc45)c3C[C@H]2CN1C(=O)c1ccccc1	inactive		inactive			inactive	2.51 µM (active)	inactive	
CCCCCCN(C(=O)CCCCCN1C(=O)NC(c2ccc(-c3ccccc3)cc2)C(C(=O)OCc2ccccc2)=C1C)C(C(=O)NCCCC)c1ccc(OCC(=O)OC)c(C(=O)OC)c1 (centres undefined)	12.6 µM (active)		inactive	inactive	inactive	inactive	0.158 µM (active)		
COC(=O)[C@@]1(Cc2ccc(F)cc2)[C@H]2c3cc(C(=O)N(C)C)n(Cc4c(CO)[nH]cc(C)c4=O)c3C[C@H]2CN1C(=O)c1ccccc1	25.1 µM (active)		inactive			inactive		inactive	1.58 µM (active)
COC(=O)Cn1c(C(=O)N2CCCC2)cc2c1C[C@H]1CN(C(=O)c3ccccc3)[C@@](Cc3ccc(F)cc3)(C(=O)OC)[C@@H]21	15.8 µM (active)		inactive			inactive		inactive	3.16 µM (active)
C[C@@H](C(=O)NCc1cccc2ccccc12)[C@H]1C[C@]1(C)[C@H](NC(=O)OCc1ccccc1)c1ccccc1	25.1 µM (active)		inactive		2.51 µM (active)	inactive	3.16 µM (active)	inactive	0.398 µM (active)
CCCC1(C(=O)OC)C=C2C(=C(c3ccccc3)C(=O)C2C)CN1 (centres undefined)	15.8 µM (active)		inactive		7.94 µM (active)	inactive	5.01 µM (active)	inactive	
COC(=O)[C@@]1(Cc2ccc(F)cc2)[C@H]2c3cc(C(=O)N(C)C)n(Cc4ccc(Cl)c(C(F)(F)F)c4)c3C[C@H]2CN1C(=O)c1ccccc1	15.8 µM (active)		inactive			inactive	3.98 µM (active)	inactive	2 µM (active)
COC(=O)[C@H]1C[C@@H]1[C@H](NC(=O)c1cc(C)nn1C)c1ccccc1	20 µM (active)		inactive			inactive		inactive	6.31 µM (active)
